# In PubChem BioAssay AID1445 (SRMLSC, 2008):
# The campaign covered roughly 220,000 compounds. About 910 (0.41%) were called active. The entries come from a sample that favours actives as a whole. Potency and affinity values are given separately. A number with no mark means an inactive call.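 The calls were made as follows: active = primary inhibition above the hit cutoff, then over 50% inhibition at one or more dose response concentrations (cut at about 23% in these data, passing the limit was not always enough); inconclusive = conflicting primary data, or primary hits not chosen for dose response; inactive = low primary inhibition, or under 50% at every dose.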
# Target: Aminopeptidase N (Plasmodium falciparum (isolate 3D7)) (UniProt O96935)
# Assay: malaria alanyl aminopeptidase activity blockers – biochemical, fluorogenic H-Leu-NHMec substrate, 1536-well (AID 1445);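 also: plate controls were DMSO full reaction for no effect and no enzyme background for full effect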
# Conditions: recombinant M1AAP, H-Leu-NHMec fluorogenic kinetic assay; at 30 µM, stronger effect = higher value unless noted
# Sequence of Aminopeptidase N (Plasmodium falciparum (isolate 3D7)) (O96935 whole entry, looked up): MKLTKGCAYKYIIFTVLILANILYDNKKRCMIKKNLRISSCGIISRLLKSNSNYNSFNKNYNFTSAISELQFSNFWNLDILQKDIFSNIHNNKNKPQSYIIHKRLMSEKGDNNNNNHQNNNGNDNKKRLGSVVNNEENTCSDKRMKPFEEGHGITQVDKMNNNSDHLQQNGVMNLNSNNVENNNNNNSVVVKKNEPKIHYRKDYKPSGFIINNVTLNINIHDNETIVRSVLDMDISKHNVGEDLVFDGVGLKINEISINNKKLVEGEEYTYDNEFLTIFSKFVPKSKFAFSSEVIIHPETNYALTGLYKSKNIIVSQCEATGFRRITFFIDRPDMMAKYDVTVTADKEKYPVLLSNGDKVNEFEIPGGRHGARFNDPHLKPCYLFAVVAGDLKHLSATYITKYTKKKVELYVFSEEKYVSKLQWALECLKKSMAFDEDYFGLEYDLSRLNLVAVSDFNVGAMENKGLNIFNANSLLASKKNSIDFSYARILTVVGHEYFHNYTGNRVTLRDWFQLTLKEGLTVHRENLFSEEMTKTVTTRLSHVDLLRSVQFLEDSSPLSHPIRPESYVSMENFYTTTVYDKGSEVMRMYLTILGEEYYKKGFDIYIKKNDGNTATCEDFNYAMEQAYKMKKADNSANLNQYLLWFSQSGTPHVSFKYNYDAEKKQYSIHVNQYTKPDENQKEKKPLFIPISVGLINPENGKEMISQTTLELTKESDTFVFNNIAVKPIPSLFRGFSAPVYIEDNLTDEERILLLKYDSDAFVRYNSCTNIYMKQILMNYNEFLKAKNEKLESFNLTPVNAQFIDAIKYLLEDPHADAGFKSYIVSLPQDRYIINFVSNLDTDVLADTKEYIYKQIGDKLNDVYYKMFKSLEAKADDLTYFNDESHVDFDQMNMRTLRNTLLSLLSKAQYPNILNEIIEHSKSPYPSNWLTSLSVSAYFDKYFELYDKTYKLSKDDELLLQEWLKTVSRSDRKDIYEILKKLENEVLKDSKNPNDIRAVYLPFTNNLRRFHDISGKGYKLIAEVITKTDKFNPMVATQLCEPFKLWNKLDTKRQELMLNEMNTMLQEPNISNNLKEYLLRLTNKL
row,SMILES,inhibition
1,CN1CCN(c2oc(/C=C/c3ccccc3)nc2C#N)CC1,16.3%
2,COC(=O)C1=C(N)Oc2cc(C)n(CC3CCCO3)c(=O)c2C1c1ccc(Cl)cc1 (stereo not given),10.9%
3,O=C1CCC(C(=O)OCc2ccccc2)N1 (stereo not given),2.24%
4,CCOc1ccc(Br)cc1S(=O)(=O)Nc1ccc(NC(=O)c2ccccc2C)cc1,7.33%
5,O=C(O)C(c1ccccc1)C1(O)CCCC1 (stereo not given),16.5%
6,CC(=O)c1ccc(N2CCN(C(=S)NCCCN(C)C)CC2)cc1,6.58%
7,Cc1c(N=Cc2nc3ccccc3[nH]2)c(=O)n(-c2ccccc2)n1C,17.4%
8,Cc1ccc(NC(=O)CN2C(=O)S/C(=C\c3ccc(-c4cccc(C(=O)O)c4C)o3)C2=O)cc1,0.51%
9,CCOc1ccc(C(=O)N(CN2CCCC2=O)c2ccccc2)cc1,2.27%
10,COc1cc(/C=C/C(=O)O)ccc1OCc1cnc(Cl)s1,0.41%
11,Nc1c(C(=O)N2CCOCC2)sc(=S)n1-c1ccccc1,24.9% (active)
12,Nc1c(C(=O)N2CCCCC2)sc(=S)n1-c1ccccc1,0.35%
13,CC(C)N(C)C1CCN(C(=O)Nc2ccc(Cl)cc2)CC1,3.02%
14,CCOc1cc(N2CCOCC2)c(OCC)cc1NC(=O)C(NC(=O)c1ccco1)C(C)C (stereo not given),8.28%
15,COc1ccc2[nH]c(=O)c(CN(C3CCCCC3)C(c3nnnn3Cc3ccco3)C(C)C)cc2c1 (stereo not given),23.7% (active)
16,O=C(N/N=C(\Cc1ncc[nH]1)c1ccccc1)c1cccnc1,16.6%
17,CCCCCCCCC[n+]1cccc2c3ccccc3ccc21,18.5%
18,Cc1oc(-c2cccs2)nc1CN1CC[C@@](O)(c2ccccc2)[C@H]2CCCC[C@@H]21,4.34%
19,O=C(CCCN1C(=O)S/C(=C\c2ccccc2)C1=O)NNC(=O)c1ccccc1O,-1.57%
20,COc1ccc(CCNC(=O)COC(=O)c2ccc(N3CCCC3=O)cc2)cc1,-2.72%
21,Cc1cccc(OCC(=O)Nc2cccc(-c3nnc(-c4ccccc4)o3)c2)c1C,24% (active)
22,COc1ccc(-n2c(COc3cccc4cccnc34)nnc2SCC(=O)O)cc1,-1.59%

row,SMILES,inhibition
1,CC(C)CSC1=NSC2=NC(=O)/C(=C\c3ccccc3)C(=N)N12,-10%
2,N#Cc1c(NC(=O)CSc2nnc(-c3ccccc3)o2)sc2c1CCCC2,21.3%
3,Cc1c(NC(=O)c2ccc3c(c2)C(=O)N(Cc2ccco2)C3=O)cccc1C(=O)O,3.77%
4,O=C(Nc1ccccc1[N+](=O)[O-])c1cc2ccccc2nc1Cl,0.38%
5,CCC(=O)Oc1oc(-c2ccccc2)nc1C=Nc1ccc(C)cc1,1.55%
6,COc1cc(/C=C2\SC(=O)N(c3ccc(Cl)cc3)C2=O)cc([N+](=O)[O-])c1O,8.85%
7,Oc1ccc(N=Nc2n[nH]c(-c3ccc(Cl)cc3)n2)cc1,26.6% (active)
8,CCCNS(=O)(=O)c1ccc(OCC(=O)NCCC2=CCCCC2)cc1,7.1%
9,CCCc1n(CC(O)COCc2ccccc2)c2ccccc2[n+]1C (stereo not given),6.5%
10,COc1cccc(OC)c1C(=O)Nn1c(-c2cccs2)nc2ccccc2c1=O,1.67%
11,CN(C)CC(C)(C)CNC(=S)Nc1ccc(S(=O)(=O)N2CCOCC2)cc1,2.96%
12,O=C(NCCc1ccccc1)C1CCCN(C(=O)NC2CCCCC2)C1 (stereo not given),28.2% (active)
13,CCc1c(C)[nH]n(-c2nc(-c3ccccc3)cs2)c1=O,-3.51%
14,COCCNC(=O)COc1ncnc2ccc(Br)cc12,0.71%
15,O=C1CC(c2ccco2)CC(O)=C1C=Nc1cc(Cl)cc(Cl)c1 (stereo not given),-0.66%
16,O=C(O)CSc1nc(-c2cccs2)cc(C(F)(F)F)n1,-2.67%
17,CC(C)NS(=O)(=O)c1ccc(CCC(=O)NCc2cccnc2)cc1,3.94%
18,NC(=O)C1CCCN(C(=S)Nc2ccccc2)C1 (stereo not given),0.97%
19,Cc1ccc(N/C=C2/Sc3ccccc3NC2=O)cc1,-2.38%
20,COc1ccc(NC(=O)C2C(=O)N(C)C3(C)CC2c2ccccc2O3)cc1 (stereo not given),9.89%
21,CC1=C(C#N)C(=O)NC(=O)/C1=C\c1ccc(-c2ccc(C)cc2[N+](=O)[O-])o1,20.8%
22,CCCCc1nc(Cl)c(C#N)c2c1CSC(C)(C)C2,0.12%

row,SMILES,inhibition
1,NNC(=O)c1ccc2c(c1)S(=O)(=O)NNC2=O,8%
2,Cn1c(C(O)C(O)c2ccccc2)nc2ccccc21 (stereo not given),-1.04%
3,CCOc1ccc(S(=O)(=O)Nc2cc(Cl)ccc2O)cc1,24.5% (active)
4,Cc1oc2c(CN3CCCC3)c(O)ccc2c(=O)c1-c1ccc(Br)cc1,17.5%
5,CC(C)CC(c1nnnn1CC1CCCO1)N1CCN(c2cccc(Cl)c2)CC1 (stereo not given),31.4% (active)
6,O=C(CN1CCC(NC(=O)c2ccc(Br)cc2)CC1)NCc1cccs1,17.5%
7,CC(Sc1ccc(Cl)cc1)C(=O)Nc1ccccc1C(=O)N1CCOCC1 (stereo not given),-3.03%
8,CC(C)NC(=O)CSc1nnc(-c2ccc(F)cc2)c2ccccc12,0.8%
9,COCc1[nH]nc2c1C(c1ccsc1)C(C#N)=C(N)O2 (stereo not given),1.23%
10,CCC(=O)Nc1ccc(S(=O)(=O)Nc2cc(C)on2)cc1,-4.75%
11,CC(Sc1nnc2ccccn12)C(=O)N1CCc2ccccc2C1 (stereo not given),2.85%
12,Cc1ccc(-n2c(-c3ccco3)n[nH]c2=S)cc1,0.43%
13,Cc1ccc(/C=[N+](/C)[O-])cc1,5.58%
14,Nc1ccc2c(c1)nc(Cc1ccccc1)n2CCO,9.11%
15,Cc1cnc(C(=O)Nc2cccc3cccnc23)cn1,24.3% (active)
16,O=[N+]([O-])c1ccc2c(c1)oc1ccccc12,-3.55%
17,CCOC(=O)C1(CCOc2ccccc2)CCN(Cc2cnc(C)[nH]2)CC1,6.06%
18,CCOP(=O)(OCC)c1nc(-c2cccc3ccccc23)oc1N1CCCCC1,15.6%
19,CC(=O)NN1C(=O)c2ccccc2NC1c1ccoc1 (stereo not given),4.92%
20,Cc1c(O)c(CN2CCCC2)cc2c1oc(=O)c1ccccc12,11.4%
21,Cc1ccc(-c2cc(-c3ccccc3)c3c(N)c(S(C)(=O)=O)sc3n2)cc1,14.5%
